High-throughput results: PubChem, The Scripps Research Institute Molecular Screening Center
Hits are enriched below; roughly 4.1% of the tested compounds scored in any of these assays.
ssDAF-12 act: activates DAF-12 receptor from parasite S. stercoralis; HEK293 ssDAF-12/GRIP1 lit1-tk-luc reporter, luminescence; % of 3 µM dafachronic acid response; activation, % at 6.8 µM; AID 652126; 370,000 tested, 1% active;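 active = activation above the mean over all tested compounds plus 3 SD, cut at about 0.9% in these data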;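 note: 0% = DMSO-only wells and 100% = 3 µM delta7-dafachronic acid wells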
DAX1 inh-1: inhibitors of DAX1 repression of SF-1 activated StAR promoter. inhibition, % at 6.8 µM. 370,000 tested, 1.1% active. HEK293T StAR-luciferase reporter, SF-1/DAX-1 repression relief. AID 652010;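 active = inhibition above the mean over all tested compounds plus 3 SD, cut at about 3.6% in these data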;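 note: 0% = DAX-1 cells with DMSO and 100% = cells lacking DAX-1 with DMSO; higher inhibition means more luminescence from relief of DAX-1 repression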
hgDAF-12 ag: agonists of H. glycines DAF-12 nuclear receptor; HEK293 GAL4-hgDAF12 UAS-luciferase reporter, agonist luminescence; normalized to butyrate control; 370,000 tested, 1.8% active; activation, % at 6.8 µM; AID 687014;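 active = activation above a cutoff set at the mean of all screened compounds plus 3 SD, cut at about 10% in these data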;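 note: 0% = DMSO wells and 100% = sodium butyrate wells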
hcDAF-12 act: activators of H. contortus DAF-12 nuclear receptor; HEK293 hcDAF-12 lit1-tk-luc reporter, luminescence; 0% DMSO, 100% Δ7-dafachronic acid; activation, % at 6.8 µM; 370,000 tested, 1.4% active;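 active = activation above the mean of all tested compounds plus 3 SD, cut at about 5.5% in these data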;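 note: 100% = response to 3 µM Δ7-dafachronic acid high control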
DAX1 inh-2: inhibitors of human orphan nuclear receptor DAX1 (NR0B1) | P51843 | HEK293 Gal4-DAX1 luciferase reporter, luminescence | inhibition, % at 6.75 µM | 340,000 tested, 0.99% active;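 active = inhibition above the mean over all tested compounds plus 3 SD, cut at about 4.2% in these data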;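 note: 0% = DAX1-transfected cells with DMSO and 100% = empty-vector control cells with DMSO; inhibition shows as a rise in luminescence from relieved DAX1 repression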
Target sequence (P51843 207-470 limits assumed): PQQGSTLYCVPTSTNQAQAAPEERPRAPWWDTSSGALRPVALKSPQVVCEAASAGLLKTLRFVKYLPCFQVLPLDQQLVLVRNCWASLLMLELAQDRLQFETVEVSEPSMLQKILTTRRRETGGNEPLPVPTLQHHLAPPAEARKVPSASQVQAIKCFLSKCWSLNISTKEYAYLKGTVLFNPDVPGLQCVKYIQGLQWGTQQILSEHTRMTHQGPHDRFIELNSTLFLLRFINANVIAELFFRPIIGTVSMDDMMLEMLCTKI
The depositor's hits bear a star; nt = no result given.

SMILES	ssDAF-12 act	DAX1 inh-1	hgDAF-12 ag	hcDAF-12 act	DAX1 inh-2
O=C(NN=C/C=C/c1ccco1)c1cc(-c2ccc(Cl)cc2)n[nH]1	-0.6	-3.2	0.6	0.0	nt
COc1cccc(C(=O)Nc2cccc3cccnc23)c1OC	nt	nt	nt	nt	4.3*
Cc1ccc(Nc2n[nH]c(=S)s2)cc1	0.1	0.7	6.4	2.4	2.2
C(=C\c1nc(-c2ccncc2)no1)/c1ccccc1	-0.4	2.3	10.4	5.3	1.9
CCOc1ccc(-c2csc(NC(=O)CSC3=NC(=O)CN3C(C)=O)n2)c2ccccc12	-0.8	-0.7	11.2*	-1.1	0.6
N#CCc1ccc(OC[C@@H](O)CN2CCC(C(O)(c3ccccc3)c3ccccc3)CC2)cc1	-1.3	0.3	-1.0	-1.4	nt
Nc1ccc(-c2nnc(-c3ccc(N)cc3)o2)cc1	-0.3	1.7	6.5	1.6	4.4*
CCOc1ccccc1/C=N/Nc1ccc(Cl)nn1	1.0*	-0.2	-0.8	0.4	0.6
COc1ccc(C(=O)Nc2ccncc2)c(OC)c1	-1.2	0.5	-0.2	-1.2	0.9
O=C(Nn1cnnc1)c1ccncc1	-1.0	-0.1	2.6	0.1	1.4
C(=Cc1cnnc2ccccc12)c1ccccc1	0.6	2.1	12.9*	2.6	2.1
CC(/C=C\C=C\c1ccccc1)=N\NC(=O)c1cncc(Br)c1	-0.2	-0.1	1.3	-0.2	-0.4
CN(C)CCCNc1nc2cc(-c3ccsc3)sc2c(=O)n1C	-1.2	2.3	1.1	-1.9	nt
CCCCN(CCCC)S(=O)(=O)c1ccc(C(=O)Nc2nnc(CSC)o2)cc1	-0.2	0.2	-1.8	-0.6	4.2*
CC(C)Cn1c(Br)nc2c1c(=O)n(CCC#N)c(=O)n2C	-1.4	-1.1	-0.4	-2.3	4.3*
CC(=O)Nc1nnc(SCC(=O)NC2CCCC2)s1	-0.6	0.4	0.1	-1.0	0.3
N#Cc1ccc(S(=O)(=O)N2CCCc3nc(-c4ccc(F)cc4)ccc32)cc1	1.7*	-0.3	0.3	4.0	nt
CCCN1CCN(CCCNC(=O)c2ccc3nc(N4CCCCC4)sc3c2)CC1	-0.7	4.4*	6.7	2.6	2.0
Cc1c(Cl)cccc1N1C(=O)CC(NNC(=O)c2cccs2)C1=O (stereo unspecified)	-0.3	1.5	10.4*	4.2	0.4
CCN(CC)Cc1c(C(=O)N/N=C/c2cccs2)nnn1-c1nonc1N	-1.3	0.0	-0.7	-0.9	1.8
CC(C)(C)Nc1nc(NCc2cccnc2)nc(N2CCOCC2)n1	-1.1	0.6	-1.5	-0.8	5.9*
CC(C)[C@@H]1OC(=O)[C@@H]2CCCN2C(=O)[C@H](C)OC(=O)[C@H](C)[C@@H](C(C)C)NC(=O)[C@@H]2CCCN2C(=O)[C@H]([C@H](C)Cc2ccccc2)NC(=O)[C@@H]2CCCN2C(=O)[C@@H](C(C)C)N(C)C1=O	-1.7	nt	1.0	-2.1	nt
COC(=O)C1=C(C)N(Cc2ccccc2C(F)(F)F)C(=NCc2ccc(OC)cc2)NC1c1cccc(Cl)c1 (stereo unspecified)	-0.4	0.7	-1.3	-0.6	nt
CC(C)CC(=O)c1c(O)cc(O)c2c1OC1=C(C(=O)C(C)(C)C(=O)C1(C)C)C2CC(C)C (stereo unspecified)	-0.3	-1.0	-1.2	-1.1	nt
O=C(OC12CCCN(C1)/C(=C/c1cccnc1)C2)c1cccc(F)c1 (stereo unspecified)	-2.0	-2.1	-3.3	-3.1	nt
SMILES	ssDAF-12 act	DAX1 inh-1	hgDAF-12 ag	hcDAF-12 act	DAX1 inh-2
CCS(=O)(=O)NCc1cn2c(C)csc2n1	-0.3	-0.6	0.6	3.2	-0.1
CCCCN1CC(=O)N2[C@H]3c4cc(C)ccc4OC[C@@H]3[C@H](C(=O)OCC)[C@]2(C)C1=O	-1.2	-0.5	-2.5	-2.4	0.6
COc1ccc(/C=N/NC(=S)Nc2c(C)n(C)n(-c3ccccc3)c2=O)cc1OC	-1.3	0.1	-0.2	-0.9	5.4*
N/C(=N/OC(=O)c1ccccc1Cl)c1nonc1N	-0.5	0.9	11.7*	0.0	3.3
O=C(CSc1nnc(-c2cccnc2)o1)Nc1ccccc1Br	-0.9	0.1	1.9	-0.2	2.2
CSc1ccc(C2Nc3cccc4cccc(c34)N2)cc1	0.5	-0.1	0.3	5.7*	-0.5
COc1ccc(C(=O)Nc2ccccc2)cc1NC(=O)c1ccc([N+](=O)[O-])cc1	-1.6	-0.5	-1.3	-1.6	-1.2
FC(F)(F)c1nnc2c(Sc3ccccn3)nc3ccccc3n12	-0.1	0.4	6.8	5.6*	0.7
O=C(/C=C/Nc1ccc(F)c(F)c1)c1ccc(Br)cc1	-0.5	3.0	12.3*	5.2	0.7
Cc1nc2sc(C(N)=O)c(N)c2c(C)c1CC(=O)c1ccccc1	-0.9	1.4	12.4*	-0.2	-0.1
CC(=O)c1c(C)[nH]c(C(=O)Nc2ccc3c(c2)OCCO3)c1C	0.7	2.8	10.8*	3.1	0.6
N#C/C(=C(/O)CSc1ncn[nH]1)c1nc2ccccc2[nH]1	-0.5	0.7	-0.3	6.5*	0.0
C(=N\Nc1nc2ccccc2[nH]1)/c1ccc2c(c1)OCO2	0.0	3.3	10.1	4.4	8.0*
CCN1CCN(CCCNC(=O)CCC(=O)N2CCOc3ccccc32)CC1	-1.0	1.2	-3.4	5.7*	0.3
Cc1ccc(/C(O)=C2\C(=O)C(=O)N(CCN(C)C)C2c2ccccc2F)cc1 (stereo unspecified)	-1.3	-0.7	-0.8	-1.2	4.6*
Cn1[nH]c2c(c1=O)[C@H](c1ccc(F)cc1)O[C@H](CCc1ccccc1)C2	-1.3	-0.7	-0.9	-0.3	nt
COC(=O)[C@]12C[C@H](CC(=O)N3CCN(C(=O)C4CC4)CC3)C(=O)N(CCC3=CCCCC3)C1=C[C@H](C1CCCC1)O[C@@H]2C	-1.4	-0.1	-2.5	-2.6	nt
N#CCCN1CCN(S(=O)(=O)c2ccc(S(=O)(=O)NCc3ccccc3)cc2)CC1	-1.6	1.8	-1.3	0.1	5.4*
CN(C)S(=O)(=O)c1ccc2c(c1)c(=O)c(C(=O)NCCCN1CCCCCC1)cn2C	-1.6	1.2	2.9	1.1	5.2*
Cc1ccc(-n2nc(C)c3c(C(=O)OCC(=O)N(C)C4CCS(=O)(=O)C4)cc(-c4ccccc4)nc32)cc1 (stereo unspecified)	-1.1	0.1	-2.7	6.2*	0.4
Fc1ccccc1Nc1nc2ccccc2n2nnnc12	1.1*	0.3	5.3	1.1	0.7
Cc1ccc(C)c(NC(=O)C(=O)NCCCN2CCOCC2)c1	-1.3	0.1	11.4*	-0.9	1.3
Cn1cc(-c2nnnn2-c2cccc(C(F)(F)F)c2)c(C(F)(F)F)n1	-0.9	0.0	-1.8	-0.3	0.0
C=CCN1[C@H](C#N)[C@@H](c2ccc(Br)cc2)[C@H]1CO	-1.4	0.6	-2.8	0.3	nt
FCCCOc1ccc(-c2ccnc3ncnn23)cc1	-1.2	-0.5	-1.4	-0.8	5.2*
COC(=O)c1cc2c(c3c4cc(F)ccc4n(S(=O)(=O)c4ccc(OC)cc4)c13)C(=O)N(C)C2	-0.7	-0.1	-2.7	-0.5	nt
